Potency data for seven molecules are collected here from PubChem BioAssay (Tox21).

A short description of assay [1]: Nuclear factor erythroid 2-related factor 2/antioxidant responsive element (Nrf2/ARE) small molecule agonists: qHTS cell viability counter screen in human keratinocytes (AID 1919968; active = well fitted curve in the direction sought with a large enough effect in the repeat runs; an effect the other way counts as inactive or inconclusive; also: nearly all actives have a fitted effect of over 55% in size; also: potency is read from the fitted curve at half-maximal effect). The gist of the method:
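CellTiter-Fluor fluorescence, read 1 h after reagent, gave viability in the same wells as the ARE-luciferase assay. KeratinoSens cells (1,500/well) had 23 h compound exposure at 37 C/5% CO2 following 5 h plating.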

A short description of assay [2]: Nuclear factor erythroid 2-related factor 2/antioxidant responsive element (Nrf2/ARE) small molecule agonists: luciferase reporter gene qHTS assay in human keratinocytes (AID 1919969). Also: nearly all actives have a fitted effect of over 35% in size. Also: potency is read from the fitted curve at half-maximal effect.
In assay [3] the target is Gonadotropin-releasing hormone receptor (Homo sapiens) (UniProt P30968). The experiment in a line: Human gonadotropin-releasing hormone receptor (GnRHR) small molecule agonists, calcium flux assay in GnRHR-HEK293 cells (AID 1920063). Also: nearly all actives have a fitted effect of over 35% in size. The gist of the method: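 Agonist mode: compounds at 15 concentrations, in triplicate, went onto calcium dye-loaded GnRHR-HEK293 cells. Intracellular calcium was then followed as 480/540 nm fluorescence at 1 s intervals over 3 min.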
Chain of Gonadotropin-releasing hormone receptor (Homo sapiens) (P30968 whole entry, looked up): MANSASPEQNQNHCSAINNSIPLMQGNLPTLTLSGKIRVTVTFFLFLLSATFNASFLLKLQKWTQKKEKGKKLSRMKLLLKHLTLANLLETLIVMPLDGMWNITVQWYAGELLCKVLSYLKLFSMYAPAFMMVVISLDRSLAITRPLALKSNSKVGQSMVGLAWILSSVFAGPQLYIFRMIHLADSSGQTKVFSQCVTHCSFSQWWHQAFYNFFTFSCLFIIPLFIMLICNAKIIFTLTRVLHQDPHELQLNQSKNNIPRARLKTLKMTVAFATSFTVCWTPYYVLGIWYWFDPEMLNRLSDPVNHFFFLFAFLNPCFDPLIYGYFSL

The target in assay [4] is KiSS-1 receptor (Homo sapiens) (UniProt Q969F8). The experiment in a line: Human kisspeptin (KISS1R) small molecule agonists, calcium flux assay in KISS1R-HEK293 cells (AID 1920064; active = well fitted curve in the direction sought with a large enough effect in the repeat runs; an effect the other way counts as inactive or inconclusive). The gist of the method:
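Agonist mode: intracellular calcium rise tracked at 1 s intervals over 3 min (480/540 nm) immediately after compound addition to dye-loaded KISS1R-HEK293 stable cells. Each compound tested at 15 concentrations in triplicate.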

Assay [5] in a line: G protein-coupled receptor (GPCR) small molecule agonists, calcium flux assay: HEK293 wild type cell line counter screen (AID 1920065). The gist of the method:
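Calcium flux counter screen: compound added in agonist mode at 15 concentrations in triplicate to dye-loaded parental HEK293 cells. Fluorescence (480/540) read kinetically for 3 min; ATP served as positive control.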

Assay [6] in a line: p53 small molecule agonists, cell-based qHTS assay with rat liver microsomes (AID 1963578). The gist of the method: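 Quantitative HTS of the Tox21 10K library: p53RE-bla cells, rat liver microsomes plus NADPH at 0.5 mg/mL final each, 16 h at 37 C, beta-lactamase fluorescence detection.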
Assay [7] in a line: p53 small molecule agonists, cell-based qHTS assay with rat liver microsomes: qHTS cell viability counter screen (AID 1963580). Also: nearly all actives have a fitted effect of over 45% in size. The gist of the method: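 After the beta-lactamase ratio was read, CellTiter-Glo was added to the same wells and luminescence measured at 30 min; cells had been treated 16 h at 37 C with compounds, rat liver microsomes and NADPH (0.5 mg/mL final each).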

Assay [8] is described as follows: p53 small molecule agonists, cell-based qHTS assay: qHTS cell viability counter screen (AID 1963581). Also: nearly all actives have a fitted effect of over 45% in size. The gist of the method:
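Counter screen read by CellTiter-Glo luminescence (ATP content, 30 min at room temperature), run in the same wells as the beta-lactamase reporter read. HCT-116 p53RE-bla cells saw compounds for 16 h at 37 C.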

Assay [9] in a line: p53 small molecule agonists, cell-based qHTS assay (AID 1963582; active = well fitted activation curve with a large enough effect in the signal ratio in the repeat runs, not every such curve was filed as active; the % refers to the signal ratio). The gist of the method:
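Read-out is beta-lactamase FRET fluorescence after 2 h at room temperature with LiveBLAzer B/G substrate. p53 response element-bla cells were treated 16 h at 37 C with compounds in DMSO, added 5 h after seeding.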

Assay [10] has as its target 5-hydroxytryptamine receptor 2A (Homo sapiens) (UniProt P28223). The assay is described as follows: 5-hydroxytryptamine receptor 2A (HTR2A) small molecule antagonists, cell-based qHTS assay (AID 1963586). Also: nearly all actives have a fitted effect of over 45% in size. The gist of the method: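 CHO cells stably expressing human HTR2A were plated for 18 h at 37 C, then loaded with calcium dye for 1 h. Compounds were preincubated 5 min at room temperature before DOI (4 nM solution) was added. Kinetic fluorescence was read for 3 min.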

Assay [11] shares this target. The assay is described as follows: 5-hydroxytryptamine receptor 2A (HTR2A) small molecule agonists, cell-based qHTS assay (AID 1963587). Also: nearly all actives have a fitted effect of over 30% in size. The gist of the method: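 CHO cells stably expressing human HTR2A, plated 18 h, loaded with calcium dye 1 h at 37 C. Agonist mode: compounds added and intracellular calcium fluorescence recorded kinetically for 2 min at 1 sec intervals.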

Assay [12] deals with Muscarinic acetylcholine receptor M1 (Homo sapiens) (UniProt P11229). The assay is described as follows: Cholinergic receptor muscarinic 1 (CHRM1) small molecule antagonists, cell-based qHTS assay (AID 1963588). Also: nearly all actives have a fitted effect of over 40% in size. The gist of the method: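 Compounds were tested at 15 concentrations in three independent runs. Dye-loaded CHRM1-CHO cells were exposed 5 min at room temperature before stimulation by acetylcholine added at 50nM. Intracellular calcium was read kinetically on FDSS for 3 min.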
Chain of Muscarinic acetylcholine receptor M1 (Homo sapiens) (P11229 whole entry, looked up): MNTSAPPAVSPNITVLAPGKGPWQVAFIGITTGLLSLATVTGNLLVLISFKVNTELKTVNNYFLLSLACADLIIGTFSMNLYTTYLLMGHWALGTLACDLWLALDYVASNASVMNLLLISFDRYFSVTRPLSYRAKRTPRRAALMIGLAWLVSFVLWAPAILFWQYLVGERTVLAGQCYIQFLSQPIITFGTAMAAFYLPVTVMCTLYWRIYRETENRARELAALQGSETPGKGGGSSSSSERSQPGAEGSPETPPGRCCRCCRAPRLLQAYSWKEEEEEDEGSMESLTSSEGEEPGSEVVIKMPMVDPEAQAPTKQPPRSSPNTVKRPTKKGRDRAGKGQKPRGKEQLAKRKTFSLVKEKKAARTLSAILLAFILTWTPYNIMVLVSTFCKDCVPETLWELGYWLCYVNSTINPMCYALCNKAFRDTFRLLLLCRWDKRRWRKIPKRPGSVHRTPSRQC

The target is the same in assay [13]. The experiment in a line: Cholinergic receptor muscarinic 1 (CHRM1) small molecule agonists, cell-based qHTS assay (AID 1963589). Also: nearly all actives have a fitted effect of over 35% in size. The gist of the method: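 Agonist-mode calcium-flux screen: compounds at 15 concentrations, three independent runs, were pin-transferred onto dye-loaded human CHRM1-CHO cells. Fluorescence was then recorded kinetically every second over minutes.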

The nature of assay [14]: cAMP Responsive Elements (CRE) small molecule agonists, cell-based qHTS assay (AID 1963590). Also: potency is read from the fitted curve at half-maximal effect. The gist of the method:
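Agonist mode: compound added to CRE-bla HEK 293T cells (2,000/well, 18 h after plating) for 3 h at 37 C/5% CO2. Reporter activity detected via FRET beta-lactamase substrate, 2 h room-temperature loading.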

The nature of assay [15]: cAMP Responsive Elements (CRE) small molecule antagonists, cell-based qHTS assay (AID 1963591; active = well fitted inhibition curve with a large enough effect in the signal ratio in the repeat runs, not every such curve was filed as active; the % refers to the signal ratio). The gist of the method: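 Antagonist mode: compounds are added alongside the adenylyl cyclase activator NKH477 (0.25 uM final) to CRE-bla HEK293T cells for 3 h. LiveBLAzer FRET substrate, 2 h at room temperature, reports bla expression.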
The target of assay [16] is Beta-2 adrenergic receptor (Homo sapiens) (UniProt P07550). The assay is described as follows: Adrenergic beta2 receptor (ADRB2) small molecule antagonists, cell-based qHTS assay (AID 1963592). Also: series mostly up to about 92 µM; nearly all actives have a fitted effect of over 50% in size. The gist of the method:
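Assay format: CHO-ADRB2 cells, 18-20hr seeding at 37C/5% CO2, then compound plus 1nM isoproterenol agonist mix for 0.5hr RT. Homogeneous time-resolved fluorescence cAMP detection after 1hr, expressed as 665/615 nm ratio.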

The target of assay [17] is D(2) dopamine receptor (Homo sapiens) (UniProt P14416). The experiment in a line: Dopamine D2 receptor (DRD2) small molecule agonists, cell-based qHTS assay (AID 1963594). Also: nearly all actives have a fitted effect of over 35% in size. The gist of the method: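 HEK293 cells stably expressing human DRD2, pre-treated with PDE inhibitor Ro20-1724 (0.1 mM final) and compound 10 min at room temperature, then stimulated with NKH477 (200nM […]) for 30 min. cAMP read by HTRF (665/620 nm).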
Chain of D(2) dopamine receptor (Homo sapiens) (P14416 whole entry, looked up): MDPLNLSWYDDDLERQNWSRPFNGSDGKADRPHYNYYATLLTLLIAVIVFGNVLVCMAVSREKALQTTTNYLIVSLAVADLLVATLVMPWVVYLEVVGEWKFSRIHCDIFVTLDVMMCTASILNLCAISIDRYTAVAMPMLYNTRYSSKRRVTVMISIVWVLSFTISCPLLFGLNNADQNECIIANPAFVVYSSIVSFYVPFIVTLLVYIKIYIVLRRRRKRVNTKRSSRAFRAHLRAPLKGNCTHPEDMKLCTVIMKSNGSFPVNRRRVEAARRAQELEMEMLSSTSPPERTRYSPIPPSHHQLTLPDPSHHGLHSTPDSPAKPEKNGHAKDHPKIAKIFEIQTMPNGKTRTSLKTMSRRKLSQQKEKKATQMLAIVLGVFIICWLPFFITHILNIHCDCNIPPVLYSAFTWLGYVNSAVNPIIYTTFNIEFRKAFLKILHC

Assay [18] has the same target. The experiment in a line: Dopamine D2 receptor (DRD2) small molecule antagonists, cell-based qHTS assay (AID 1963595; active = well fitted inhibition curve with a large enough effect in the signal ratio in the repeat runs, with a control signal flat; the % refers to the signal ratio). The gist of the method: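 Stable D2 receptor HEK293 line, 24 h after seeding. Compound preincubated 10 min, then quinpirole (12 nM) with forskolin analogue NKH477 (200 nM), 30 min, room temperature. Detection by time-resolved FRET of cAMP.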
Assay [19] in a line: p53 small molecule agonists, cell-based qHTS assay with human liver microsomes: qHTS cell viability counter screen (AID 1963579). Also: nearly all actives have a fitted effect of over 45% in size. The gist of the method:
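Viability of p53RE-bla cells is measured as CellTiter-Glo luminescence following a 16 h, 37 C incubation with compound, liver microsomes from human donors and NADPH.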

In assay [20] the target is Beta-2 adrenergic receptor (Homo sapiens) (UniProt P07550). The experiment in a line: Adrenergic beta2 receptor (ADRB2) small molecule agonists, cell-based qHTS assay (AID 1963593).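 Also: CHO cells stably overexpressing human ADRB2.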 The gist of the method:
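CHO cells stably over-expressing ADRB2 were plated overnight at 37C, then dosed with compounds plus a stimulation mix containing 100uM IBMX and 25uM Ro-20-1724 for 0.5hr at room temperature. cAMP was measured by HTRF competition, 1hr.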

Each structure is given as a SMILES string. Values joined by “and” are separate entries in the source; they are usually repeats but may differ in a detail not shown here. Identical values can stand only once. Values without a mark were called inactive. Inconclusive results are not listed. Active and inactive are the calls of the source. Unless noted, calls follow the shape of the full dose curve.

Chain of 5-hydroxytryptamine receptor 2A (Homo sapiens) (P28223 whole entry, looked up): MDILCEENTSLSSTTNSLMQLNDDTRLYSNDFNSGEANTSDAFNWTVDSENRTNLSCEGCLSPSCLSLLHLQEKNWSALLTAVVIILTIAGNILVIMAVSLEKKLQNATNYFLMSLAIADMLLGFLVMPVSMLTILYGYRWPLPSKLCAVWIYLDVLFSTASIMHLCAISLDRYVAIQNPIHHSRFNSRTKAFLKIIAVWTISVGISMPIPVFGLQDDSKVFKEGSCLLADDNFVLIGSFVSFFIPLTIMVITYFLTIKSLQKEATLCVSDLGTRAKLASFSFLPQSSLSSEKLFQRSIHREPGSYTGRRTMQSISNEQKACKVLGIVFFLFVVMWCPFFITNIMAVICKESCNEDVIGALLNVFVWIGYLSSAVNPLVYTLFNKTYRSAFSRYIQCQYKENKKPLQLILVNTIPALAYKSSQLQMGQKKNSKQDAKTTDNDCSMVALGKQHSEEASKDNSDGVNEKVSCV
Chain of KiSS-1 receptor (Homo sapiens) (Q969F8 whole entry, looked up): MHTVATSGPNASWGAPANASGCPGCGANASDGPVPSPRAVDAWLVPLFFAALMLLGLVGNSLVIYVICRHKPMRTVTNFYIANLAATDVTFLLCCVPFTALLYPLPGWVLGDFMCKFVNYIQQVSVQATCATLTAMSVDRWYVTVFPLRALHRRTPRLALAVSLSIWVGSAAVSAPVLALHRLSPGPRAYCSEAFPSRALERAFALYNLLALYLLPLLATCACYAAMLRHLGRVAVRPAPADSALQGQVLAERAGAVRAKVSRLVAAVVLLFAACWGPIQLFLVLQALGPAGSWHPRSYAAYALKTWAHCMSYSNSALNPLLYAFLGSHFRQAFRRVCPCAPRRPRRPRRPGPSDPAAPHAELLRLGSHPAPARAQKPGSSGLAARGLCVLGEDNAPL
Chain of Beta-2 adrenergic receptor (Homo sapiens) (P07550 whole entry, looked up): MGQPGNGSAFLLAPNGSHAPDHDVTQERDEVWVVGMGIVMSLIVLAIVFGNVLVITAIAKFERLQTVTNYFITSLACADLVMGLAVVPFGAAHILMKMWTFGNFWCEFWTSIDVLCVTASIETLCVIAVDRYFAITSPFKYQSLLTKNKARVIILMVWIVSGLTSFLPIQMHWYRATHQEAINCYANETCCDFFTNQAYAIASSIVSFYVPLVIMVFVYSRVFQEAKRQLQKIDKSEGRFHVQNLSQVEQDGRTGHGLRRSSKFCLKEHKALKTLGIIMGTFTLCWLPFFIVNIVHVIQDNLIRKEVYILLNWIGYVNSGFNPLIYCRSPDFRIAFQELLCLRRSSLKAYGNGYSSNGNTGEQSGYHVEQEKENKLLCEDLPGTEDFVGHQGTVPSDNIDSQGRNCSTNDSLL

Take `CN1CCCC1=O`: the Potency entry in [1], in assay [2], in assay [3], in assay [4], in assay [5] and in assay [6] was “inactive” in each case. For the same molecule, the Potency result in assay [7], in assay [8], in [9], in assay [10], in assay [11] and in assay [12] was “inactive” throughout. The Potency result in [13], in assay [14], in assay [15], in assay [16], in [17] and in assay [18] was “inactive” throughout.
`CCOc1ccc(Cc2nccc3cc(OCC)c(OCC)cc23)cc1OCC`: the Potency in assay [1] is 4.22 µM (active); in [14], 6.68 µM (active). In addition, the Potency entry in assay [2], in assay [3], in assay [4], in assay [5], in [6] and in assay [19] was “inactive” in each case. For the same molecule, the Potency result in assay [8], in assay [9], in [11], in assay [12], in assay [13] and in [15] was “inactive” in each case. The Potency result in assay [16] and in assay [17] was “inactive” in each case.
Turning to `O=C(O)c1cccc(Cl)c1Cl`, the Potency result in [1], in [2], in assay [3], in [4], in assay [5] and in assay [6] was “inactive” each time. Also, the Potency entry in assay [7], in [8], in [9], in assay [11], in [12] and in [13] was “inactive” each time. Besides, the Potency entry in [14], in assay [15], in assay [16], in [20] and in assay [17] was “inactive” throughout.
Regarding `CCN(CC)c1ccc(C=O)c(O)c1`, the Potency result in assay [1], in assay [2], in assay [3], in [4], in assay [5] and in [6] was “inactive” in each case. Also, the Potency entry in [7], in [8], in assay [9], in [10], in assay [11] and in [12] was “inactive” in each case. Also, the Potency entry in assay [13], in [14], in assay [15], in assay [16], in assay [20] and in [17] was “inactive” in each case. Besides, the Potency result in [18] was “inactive”.
Turning to `N#C[C@@H]1C[C@@H]2C[C@@H]2N1C(=O)[C@@H](N)C12CC3CC(CC(O)(C3)C1)C2`, the Potency result in assay [1], in assay [2], in assay [3], in assay [4], in [5] and in [6] was “inactive” throughout. The Potency result in assay [7], in [8], in [9], in assay [10], in [11] and in [12] was “inactive” in each case. Moreover, the Potency result in assay [13], in assay [14], in [15], in assay [16], in [20] and in assay [17] was “inactive” each time. Further, the Potency result in [18] was “inactive”.
Turning to `Nc1ccc(N=Nc2ccccc2)c(N)n1`, the Potency was 30.8 µM (active) in [1]; 1.73 µM (active) and 2.73 µM (active) and 2.37 µM (active) in assay [2]. Also, the Potency result in assay [3], in [4], in [5], in assay [6], in [7] and in assay [8] was “inactive” each time. In addition, the Potency entry in assay [9], in [10], in assay [11], in assay [13], in [14] and in [20] was “inactive” each time. The Potency entry in assay [17] and in [18] was “inactive” in each case.
Take `CC(C)(C)c1ccc(C=O)cc1`: the Potency result in assay [1], in [2], in assay [3], in assay [4], in assay [5] and in assay [6] was “inactive” in each case. The Potency result in assay [7], in assay [8], in assay [9], in [10], in assay [11] and in assay [12] was “inactive” in each case. For the same molecule, the Potency result in assay [13], in assay [14], in [15], in [16], in [20] and in [18] was “inactive” throughout.
